Active and inactive are the calls of the source. Calls follow the shape of the dose curve; as a rule, active = well fitted curve in the direction sought with a large enough effect; inactive = no such curve, though single readings can be large or run the other way.
Target: Pyruvate kinase PKLR (Homo sapiens) (UniProt P30613)
Experiment: qHTS for Activators of Human Muscle Isoform Pyruvate Kinase: Extended Characterization against Liver Pyruvate Kinase Probe 2
Settings: purified hPK-L, ATP production, Kinase-Glo luminescence; series mostly up to 57.7 µM; activity change, positive = activation: at the top concentration
Description: Human pyruvate kinase liver (hPK-L) enzyme was supplied as a highly purified (>95% pure) preparation from Harvard Medical School and assayed for its ability to generate ATP from ADP using phosphoenolpyruvate (PEP) as a substrate. ATP generation was detected in a coupled reaction by luciferase-mediated luminescence, an ATP-dependent process. Pyruvate kinase substrates, PEP and ADP, were present in the assay at Km and approximately 10-fold below Km respectively. The enzyme was assayed at an intermediate level of activity to screen for both inhibitors and activators. NIH Chemical Genomics Center [NCGC] NIH Molecular Libraries Probe Centers Network [MLPCN] MLPCN Grant: MH085679 Assay Submitter (PI): Matthew G. Vander Heiden, Harvard Medical School
Three uL of substrate mix (at r.t.) in assay buffer (50 mM Imidazole pH7.2, 50 mM KCl, 7 mM MgCl2, 0.01% Tween 20, 0.05% BSA) was dispensed into white solid bottom 1,536 well microtiter plates so that the final concentrations of substrates in the assay were 0.1 mM ADP and 0.5 mM PEP. 23 nL of compound were delivered by a pin tool and 1 uL of enzyme mix (final concentration of 0.1 nM) in assay buffer (4 degree Celsius) was added. Plates were incubated at room temperature for 1 hour. Two uL of detection mix (Kinase-Glo, Promega; at 4 degree Celsius protected from light) was added and luminescence read by a ViewLux (Perkin Elmer) at 1 second exposure/plate. Data were normalized to the uninhibited (row 31). Additionally, a no enzyme and 5-fold enzyme control was dispensed in row 32, split equally between the two conditions.

Sequence of Pyruvate kinase PKLR (Homo sapiens) (P30613 whole entry, looked up, canonical isoform): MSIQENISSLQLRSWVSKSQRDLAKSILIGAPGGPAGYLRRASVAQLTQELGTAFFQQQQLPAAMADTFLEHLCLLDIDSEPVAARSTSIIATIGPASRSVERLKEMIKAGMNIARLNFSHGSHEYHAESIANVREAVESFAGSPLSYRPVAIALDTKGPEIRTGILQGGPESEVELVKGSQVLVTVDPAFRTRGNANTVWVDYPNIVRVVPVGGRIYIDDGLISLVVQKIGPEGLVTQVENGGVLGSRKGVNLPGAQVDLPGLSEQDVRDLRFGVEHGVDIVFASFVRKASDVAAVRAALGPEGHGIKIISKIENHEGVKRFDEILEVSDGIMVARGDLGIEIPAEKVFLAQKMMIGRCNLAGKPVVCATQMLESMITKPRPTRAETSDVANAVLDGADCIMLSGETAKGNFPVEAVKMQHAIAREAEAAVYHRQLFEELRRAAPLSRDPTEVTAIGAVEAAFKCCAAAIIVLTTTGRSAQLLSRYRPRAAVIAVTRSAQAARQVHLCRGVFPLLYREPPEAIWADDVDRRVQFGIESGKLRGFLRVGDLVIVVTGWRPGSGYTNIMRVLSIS

Structure (SMILES) | activity change, positive = activation
COc1cccc(Cn2ncc3c4sc(S(C)=O)cc4n(C)c3c2=O)c1 (centres undefined) | -7.39% (inactive)
Cc1ccc(NS(=O)(=O)c2ccc3c(c2)CCC(=O)N3)cc1C | -1.46% (inactive)
Nc1cccc(S(=O)(=O)N2CCCN(S(=O)(=O)c3ccc4c(c3)OCCO4)CC2)c1 | 10.9% (inactive)
O=S(=O)(c1ccc2c(c1)OCCO2)N1CCN(S(=O)(=O)c2c(F)cccc2F)CC1 | -0.557% (inactive)

Source: PubChem BioAssay AID624390 (National Center for Advancing Translational Sciences (NCATS), 2012)
